CHX counter: Cycloheximide Counterscreen for Small Molecule Inhibitors of Shiga Toxin; cell reporter, cycloheximide protein synthesis inhibition counterscreen; max response, %; actives 12% (n = 300,000); AID 2314, 2010; in the data active = max response mostly above about 13%, no sharp cut-off; inactive = mostly below about 14%; note: read at 38.3 µM for the half of the compounds with a filed dose
Pf growth 48h: Primary qHTS for delayed death inhibitors of the malarial parasite plastid, 48 hour incubation. P. falciparum luciferase growth in erythrocytes, 48 h. Potency, µM (top dose mostly 28.7 µM), usual class: inhibitors. actives 5.9% (n = 310,000). AID 504832, 2011
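Growth was read as firefly luciferase luminescence after a 48 h, 37 C, 5% CO2 exposure of compounds to reporter-bearing P. falciparum cultures (0.1% parasitemia, 2% hematocrit final) in Albumax-supplemented RPMI 1640.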
Shiga toxin inh: A qHTS for Small Molecule Inhibitors of Shiga Toxin | actives 9.2% (n = 290,000) | Vero cells, Shiga toxin protein synthesis inhibition reporter | inhibition, % at 38.7 µM | AID 2315, 2010; in the data active = inhibition mostly above about 28%, no sharp cut-off; inactive = mostly below about 43%
Pf growth 96h: Primary qHTS for delayed death inhibitors of the malarial parasite plastid, 96 hour incubation; AID 504834, 2011; actives 6.9% (n = 320,000); P. falciparum luciferase reporter growth, 96 h; Potency, µM (highest dose often 28.7 µM), usual class: inhibitors
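Luminescence readout: decreased luciferase signal marks inhibited growth of reporter-expressing P. falciparum in infected red cells (2% hematocrit, 0.05% parasitemia final), exposed to compound two generations (96 h, 37 C, 5% CO2).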
HCMV inh: qHTS Assay for inhibitors of the human cytomegalovirus (HCMV) | HFF cells, HCMV-luciferase reporter, 72 h; hits give low values | activity change, negative = inhibition, % at 57.5 µM | actives 4.5% (n = 410,000); in the data active = activity change below about -60%; inconclusive = no clear call, values can overlap the other calls; inactive = above about -39%
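Two-dose cell screen: HFF monolayers treated with compounds and infected with luciferase-expressing HCMV at 1 PFU/cell, 72 h at 37C, then lysed for luciferase measurement.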
Large screens that a line does not name were inactive. In the library only some 20% were active in any assay of this set; here they are far more common. Unless noted, calls come from the whole dose curve; as a rule, active = well fitted inhibition curve with a large enough effect; inconclusive = small, poorly fitted or top-dose-only effect, or another doubt; inactive = no such curve, though single readings can be large or run the other way.

COc1ccc(C2=NOC(CNC(=S)N3CCOCC3)C2)cc1 (configuration not stated)	CHX counter 34.0, Shiga toxin inh 56.5
O=C(Nc1cccc2c1CCCC2)N1CCOc2ccc(Cl)cc21	none (no result: CHX counter, Pf growth 48h, Shiga toxin inh, Pf growth 96h)
COc1ccc(C(CCNCc2ccc(OC(C)C)cc2)C(C)C)cc1 (configuration not stated)	Pf growth 48h inconclusive, Pf growth 96h inconclusive, HCMV inh -79
COc1ccc(-n2c(=O)c3c4c(sc3n(CC(N)=O)c2=O)CCCCC4)cc1	Pf growth 48h inconclusive
Cc1cc(C)nc(N/N=C/c2ccccc2OCc2ccccc2)n1	CHX counter 12, HCMV inh inconclusive
O=C(Oc1cccc2cccnc12)c1cccc([N+](=O)[O-])c1	none
O=C(CCCn1c(=O)c2sccc2n(Cc2c(F)cccc2Cl)c1=O)NCc1ccccc1	none (no result: CHX counter, Pf growth 48h, Shiga toxin inh, Pf growth 96h)
O=C(Nc1ccc(-c2nc3cccnc3s2)cc1)c1ccc(Cl)nc1	CHX counter 34.0, Shiga toxin inh 67.7
CC(O)CNc1ncnc2cc(-c3ccc(F)cc3)sc12 (configuration not stated)	CHX counter 15.2, Shiga toxin inh 78.6
C[C@H]1CCC2[C@](C)(CO)[C@@H](O)CC[C@]2(C)[C@@]12CCC(CO)(CCO)O2 (some centres not stated)	none
COc1cc(C(=O)NCCc2sc(-c3ccc(C)cc3)nc2C)cc(OC)c1OC	none (no result: CHX counter, Pf growth 48h, Shiga toxin inh, Pf growth 96h)
CC1(C)Cc2c(cnn2-c2ccccc2)C(NC(=O)c2ccoc2)C1 (configuration not stated)	Pf growth 48h 10µM, Pf growth 96h inconclusive
CNC(=O)/C(=C\c1cccc(Oc2ccccc2)c1)NC(=O)c1ccccc1	Pf growth 96h inconclusive
O=C(OCc1ccc(C(=O)c2ccccc2)cc1)c1cccc(-c2nnc(-c3ccccc3)o2)c1	CHX counter 22, Shiga toxin inh 64, HCMV inh inconclusive
Cc1ccc(C(=O)NCCc2nnc3ccc(SCC(=O)Nc4cc(C)on4)nn23)cc1	Pf growth 96h inconclusive
COc1ccc2nc(NC(=O)c3cc(S(=O)(=O)N4CCOCC4)ccc3C)sc2c1	none (no result: Pf growth 96h)
CCCCN1CC[C@H]2C=CC[C@@H](C(=O)Nc3ccccc3)[C@H]2C1=O	none (no result: CHX counter, Pf growth 48h, Shiga toxin inh, Pf growth 96h)
CCCCNc1oc(-c2ccc(COc3ccc(OC)cc3)o2)nc1C#N	none (no result: CHX counter, Pf growth 48h, Shiga toxin inh, Pf growth 96h)
CCc1ccc(C(O)(CC)C(CN2CCOCC2)c2ccccc2)cc1 (configuration not stated)	Pf growth 48h 12µM, HCMV inh -63
Cc1ccsc1C1NC(=O)c2ccccc2N1 (configuration not stated)	CHX counter 22.8
CSc1cc(-c2ccccc2)n(C)c(=O)c1C#N	HCMV inh -66
Cc1ccc(Cl)cc1N(Cc1ccc(C(=O)NCc2cccnc2)cc1)S(=O)(=O)c1ccccc1	Pf growth 48h inconclusive, Pf growth 96h 13µM
COc1ccc(C2(CCN)CC(C)N(C)CC2C)cc1 (configuration not stated)	Pf growth 96h 1.7µM
O=C(Nc1cccnc1)c1ccc(-c2ccc(Cl)cc2)o1	CHX counter 66, Shiga toxin inh 73
Cc1cnc(NC(=O)c2ccco2)s1	CHX counter 34, Shiga toxin inh 125
CC(=O)c1ccc(N2CCc3ccccc3C2)c([N+](=O)[O-])c1	CHX counter 30, Shiga toxin inh 76
C[C@@H]1COc2cccc(N3CCCCC3)c2S(=O)(=O)N1	none (no result: CHX counter, Pf growth 48h, Shiga toxin inh, Pf growth 96h)
CCC(CC)C(=O)N(C)c1c(C)nc2c(OCc3cc(Cl)cc(Cl)c3)cccn12	none (no result: CHX counter, Pf growth 48h, Shiga toxin inh, Pf growth 96h)
COc1cc(SC)ccc1C(=O)Nc1nc(C)cc(C)n1	Pf growth 96h inconclusive
CC(C)(C)c1ccc(C(=O)O)c(C(=O)c2ccc(C(=O)O)cc2)c1	Pf growth 48h inconclusive
O=C1NC(c2cccs2)Nc2ccccc21 (configuration not stated)	CHX counter 20.7, Shiga toxin inh 37.9, Pf growth 96h inconclusive (no result: Pf growth 48h)
CC(C)Cn1cc(-c2cccc3nccn23)cn1	none (no result: CHX counter, Pf growth 48h, Shiga toxin inh, Pf growth 96h)
CSc1ccc(/C=C(\NC(=O)c2ccccc2)C(=O)NCCN2CCOCC2)cc1	none
Cc1ccc2cccc(NC(=O)c3ccc(-c4cc(Cl)ccc4Cl)o3)c2n1	none (no result: CHX counter, Pf growth 48h, Shiga toxin inh, Pf growth 96h)
COc1ccc(N2CC(NC(=O)c3cccs3)CC2=O)cc1 (configuration not stated)	none (no result: CHX counter, Pf growth 48h, Shiga toxin inh, Pf growth 96h)
Cc1ccccc1OCC(=O)Nc1nnc(-c2ccncc2)s1	Pf growth 96h 15µM, HCMV inh -93
Cc1ncc(C[n+]2csc(CCOC(=O)CC34CC5CC(CC(C5)C3)C4)c2C)c(N)n1	Pf growth 48h inconclusive
Cc1cc(C)nc(N/N=C/c2ccccc2OCc2ccc(Br)cc2)n1	CHX counter 29, Pf growth 48h inconclusive, Shiga toxin inh 79, Pf growth 96h inconclusive
Nc1ccccc1Oc1ncc(C(F)(F)F)cc1Cl	Pf growth 48h 5.2µM
CC(C)(C)NS(=O)(=O)c1cccc(S(=O)(=O)c2cccc(S(=O)(=O)NC(C)(C)C)c2)c1	Pf growth 48h inconclusive, Pf growth 96h inconclusive (no result: HCMV inh)
CCN(CC)CCn1c(=N)n(CC(O)COc2ccccc2)c2ccccc21 (configuration not stated)	Pf growth 48h 3.3µM, Pf growth 96h 2.3µM
O=C(CN(C(=O)c1ccc(Cl)cc1)C1CCCCC1)Nc1ccc(Cl)c([N+](=O)[O-])c1	Pf growth 48h inconclusive, Pf growth 96h 9.3µM, HCMV inh inconclusive
Cc1oc(-c2ccccc2Cl)nc1CN1CCCCC1CO (configuration not stated)	Pf growth 96h inconclusive
CCOCCCNC(=O)/C(C#N)=C/c1cc(OC)c(O)c([N+](=O)[O-])c1	none
CCCCC(O)(c1ccccc1)C(CN1CCOCC1)c1ccccc1 (configuration not stated)	Pf growth 48h inconclusive
Cc1c(CCOC(=O)CC23CC4CC(CC(C4)C2)C3)sc[n+]1Cc1ccccc1	Pf growth 48h 7.4µM, Pf growth 96h inconclusive, HCMV inh inconclusive
CN(C(=O)C1CCCN(c2ncnc3c2nc2n3CCCCC2)C1)c1ccccc1F (configuration not stated)	none (no result: CHX counter, Pf growth 48h, Shiga toxin inh, Pf growth 96h)
COc1ccc(C(=O)Nc2nc3cc4c(cc3s2)OCO4)c(OC)c1	CHX counter 38, Shiga toxin inh 66
O=C(NCCc1ccccc1)c1ccc(Cn2c(SCc3ccccc3)nc3cccnc32)cc1	none (no result: CHX counter, Pf growth 48h, Shiga toxin inh, Pf growth 96h)
Cc1ccc(C2(O)CC(C)N(C)CC2C)cc1 (configuration not stated)	Pf growth 96h inconclusive
COc1cccc(C(=O)/C=C2\Sc3ccccc3N2C)c1	CHX counter 31.2, Shiga toxin inh 83.9
CN(CC(=O)NC1CCCCCCC1)S(=O)(=O)c1cccc2cccnc12	HCMV inh -62 (no result: Pf growth 48h)
O=C1NC(c2ccccc2Cl)Nc2ccccc21 (configuration not stated)	none
Cc1cccc2nc(CSc3nnc4ccccn34)cn12	CHX counter 36, Shiga toxin inh 59
O=C(N=Nc1c(O)[nH]c2ccc([N+](=O)[O-])cc12)c1ccccc1Cl	HCMV inh inconclusive
CC(C)(O)C#Cc1ccc(C(=O)N2CCCC(CNS(=O)(=O)c3cccs3)C2)o1 (configuration not stated)	none
O=C1NC(=O)/C(=C\c2ccc(Oc3ccc([N+](=O)[O-])cn3)cc2)S1	CHX counter 34, Shiga toxin inh 42, HCMV inh inconclusive
COc1ccc(CNC(=O)C2(CC3CC(c4ccccc4)=NO3)CCNCC2)cc1 (configuration not stated)	none (no result: CHX counter, Pf growth 48h, Shiga toxin inh, Pf growth 96h)
COC(=O)c1cccc(CSc2nc3ccccc3[nH]2)c1	CHX counter 39, Shiga toxin inh 92, Pf growth 96h inconclusive
COC1CCCN(C(=O)c2cccc(OC3CCN(S(=O)(=O)N(C)C)CC3)c2)C1 (configuration not stated)	none
O=C(Oc1cccc2cccnc12)c1cccs1	CHX counter 21, Pf growth 48h inconclusive, Pf growth 96h inconclusive
COc1ccc(CCNC(=O)C2CC(=O)N(c3ccc(C(C)(C)C)cc3)C2)cc1OC (configuration not stated)	Pf growth 48h inconclusive, HCMV inh -94
